Inconclusive results are not listed. Calls of active or inactive are those of the source. Calls follow the shape of the dose curve; as a rule, active = well fitted inhibition curve with a large enough effect; inconclusive = small, poorly fitted or top-dose-only effect; inactive = flat fitted curve, though single readings scatter.
% is scaled to controls: 0 for no effect and ±100 for the full control effect; potency is read from the fitted curve at half-maximal effect.

The test system of one test is UISO. In words: qHTS assay to identify novel small-molecules to repurpose for Merkel cell carcinoma treatment (AID 1296009). Also: nearly all actives have a fitted effect of over 60% in size. Particulars: MCC and control cell lines, CellTiter-Glo viability, 72 h; series mostly up to 46 µM; activity change, negative = cytotoxicity: at the top concentration. The gist of the method:
(§1)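 Cells exposed to NPC (8-point) and MIPE (11-point) compound dilutions for 72 hr at 37 degree celsius; viability read by CellTiter-Glo luminescence, normalized to no-cell and DMSO in-plate controls.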
Consider `C#Cc1ccc(-c2ccccc2F)cc1`, for which the “activity change, negative = cytotoxicity” value is 42% (inactive).
Turning to `Cn1c(=O)c2c(ncn2CC(=O)O)n(C)c1=O`, the “activity change, negative = cytotoxicity” value was 5.59% (inactive).
Take `Cc1cc(=O)oc2cc(O[C@@H]3SC[C@@H](O)[C@H](O)[C@H]3O)ccc12`: the “activity change, negative = cytotoxicity” value is 9.77% (inactive).
The same measure, in the same setting: with `CC(=O)N(CC(O)CO)c1c(I)c(C(=O)NCCO)c(I)c(C(=O)NCC(O)CO)c1I` (stereo not drawn) the figure was 36.4% (inactive); with `O=C(OCC(COC(=O)c1cccnc1)(COC(=O)c1cccnc1)COC(=O)c1cccnc1)c1cccnc1`, 2.98% (inactive).
Regarding `CN(C)CCN(Cc1ccsc1)c1ccccn1`, the “activity change, negative = cytotoxicity” value is 14.6% (inactive).
Still for that read-out and setting: the same measure for `C#CC(C)(CC)OC(=O)c1ccccc1C(=O)O` (stereo not drawn): 35.7% (inactive); for `COC(=O)c1cc(Cl)c(NC(C)=O)cc1OC`: 8.58% (inactive); for `CCOC(=O)CN1CCCC1=O`: 24.5% (inactive).
On the same count and under the same terms, the same measure for `COc1ccccc1OCC1CNC(=O)O1` (stereo not drawn): 28.4% (inactive).
As to `C[C@]12CCC(=O)C=C1CC[C@@H]1[C@@H]2[C@@H](O)C[C@@]2(C)[C@H]1CC[C@]2(O)C(=O)COC(=O)CCC(=O)O`, the “activity change, negative = cytotoxicity” value is -0.292% (inactive).
As to `OCCOCCN1CCN(C(c2ccccc2)c2ccc(Cl)cc2)CC1` (stereo not drawn), the “activity change, negative = cytotoxicity” value is 16.2% (inactive).
As to `CCCCOC(=O)CCCCCCCCC(=O)OCCCC`, the “activity change, negative = cytotoxicity” value is 32.2% (inactive).
Regarding `CCCCCC1Nc2cc(C(F)(F)F)c(S(N)(=O)=O)cc2S(=O)(=O)N1` (stereo not drawn), the “activity change, negative = cytotoxicity” value was 21.2% (inactive).
In the case of `CN1CCC(=C2c3ccccc3CCc3cccnc32)CC1`, the “activity change, negative = cytotoxicity” value was 20.7% (inactive).
With `CSCC[C@H](NC(=O)[C@H](Cc1c[nH]c2ccccc12)NC(=O)CCNC(=O)OC(C)(C)C)C(=O)N[C@@H](CC(=O)O)C(=O)N[C@@H](Cc1ccccc1)C(N)=O`, the “activity change, negative = cytotoxicity” value is 13.2% (inactive).
On the same count and under the same terms, with `CCCc1c2oc(C(=O)O)cc(=O)c2cc2c(=O)cc(C(=O)O)n(CC)c12` the figure was 25.4% (inactive); with `CCC(=O)Oc1ccc2c(c1)CC[C@@H]1[C@@H]2CC[C@@]2(C)[C@H]1C[C@@H](OC(=O)CC)[C@@H]2OC(=O)CC`, -6.84% (inactive).
In the case of `CCC(CN)=C(c1ccccc1)c1ccccc1`, the “activity change, negative = cytotoxicity” value was -6.41% (inactive).
The same measure, in the same setting: with `COc1ccc2nc(SCc3ncc(C)c(OC)c3C)[nH]c2c1` the figure was -15.2% (inactive); with `N#CC1(c2ccc(F)cc2)CCC(=O)CC1`, 18.3% (inactive); with `Cc1cc(CCCOc2c(C)cc(-c3noc(C(F)(F)F)n3)cc2C)on1`, -22.7% (inactive).
`NS(=O)(=O)c1cc(C(=O)NN2C[C@H]3[C@H]4CCC(C4)[C@H]3C2)ccc1Cl`: the “activity change, negative = cytotoxicity” value was 25.3% (inactive).
On to `O=C(CCCl)NCc1ccccc1`, for which the “activity change, negative = cytotoxicity” value was 10.1% (inactive).
For the compound `CCCCC(O)/C=C(C)/C=C/C=C/C(=O)N1CCCC1=O` (stereo not drawn), the “activity change, negative = cytotoxicity” value was 24% (inactive).
On to `CC(C)(C)NCC(O)COc1ccccc1OCC1CCCO1` (stereo not drawn), for which the “activity change, negative = cytotoxicity” value was 26.1% (inactive).
For `O=c1[nH]c2ccccc2c(=O)n1CCCl`, the “activity change, negative = cytotoxicity” value is 21.9% (inactive).
For the compound `CCNC(=O)NCCCOc1cccc(CN2CCCCC2)c1`, the “activity change, negative = cytotoxicity” value was -5.94% (inactive).
In the case of `O=C1CC2(CCCC2)CC(=O)N1`, the “activity change, negative = cytotoxicity” value was 17.1% (inactive).
Regarding `CCCc1ncc(C(=O)O)s1`, the “activity change, negative = cytotoxicity” value is 27.7% (inactive).
For the compound `CCOC(=O)c1ccc(NC(=O)CN2CCCCC2)cc1`, the “activity change, negative = cytotoxicity” value was 6.81% (inactive).
For `CCCCN(CCCC)C(C(N)=O)c1ccc(OC)cc1` (stereo not drawn), the “activity change, negative = cytotoxicity” value is 2.92% (inactive).
As for `Cc1coc2ccccc2c1=O`, the “activity change, negative = cytotoxicity” value was 21.3% (inactive).
With `COC(=O)c1cc(S(N)(=O)=O)ccc1OC`, the “activity change, negative = cytotoxicity” value was 11.5% (inactive).
Consider `CC(=O)Nc1ccc(S(=O)(=O)Nc2cc(C)on2)cc1`, for which the “activity change, negative = cytotoxicity” value was 17.6% (inactive).
`CCn1ccc(NS(=O)(=O)c2ccc(N)cc2)nc1=O`: the “activity change, negative = cytotoxicity” value is 10.7% (inactive).
`OCCCc1ccccc1`: the “activity change, negative = cytotoxicity” value is 22.2% (inactive).

Another test deals with WaGa. The description is as above. As to conditions: MCC and control cell lines, CellTiter-Glo viability, 72 h; series mostly up to 46 µM; activity change, negative = cytotoxicity: at the top concentration. An outline of the steps:
as §1
(ATP-based viability assays read luminescence as a measure of living cells.)
Consider `C#Cc1ccc(-c2ccccc2F)cc1`, for which the “activity change, negative = cytotoxicity” value is 12.9% (inactive).
Regarding `Cn1c(=O)c2c(ncn2CC(=O)O)n(C)c1=O`, the “activity change, negative = cytotoxicity” value is 18.7% (inactive).
Regarding `CC(=O)N1CCN(c2ccc(O)cc2)CC1`, the Potency was 23.7 µM (active).
Consider `Cc1cc(=O)oc2cc(O[C@@H]3SC[C@@H](O)[C@H](O)[C@H]3O)ccc12`, for which the “activity change, negative = cytotoxicity” value was -7.58% (inactive).
Take `CC(=O)N(CC(O)CO)c1c(I)c(C(=O)NCCO)c(I)c(C(=O)NCC(O)CO)c1I` (stereo not drawn): the “activity change, negative = cytotoxicity” value was 21.9% (inactive).
Consider `O=C(OCC(COC(=O)c1cccnc1)(COC(=O)c1cccnc1)COC(=O)c1cccnc1)c1cccnc1`, for which the “activity change, negative = cytotoxicity” value was 10.4% (inactive).
Turning to `CN(C)CCN(Cc1ccsc1)c1ccccn1`, the “activity change, negative = cytotoxicity” value is 4.23% (inactive).
In the case of `C#CC(C)(CC)OC(=O)c1ccccc1C(=O)O` (stereo not drawn), the “activity change, negative = cytotoxicity” value was 7.01% (inactive).
Same read-out and setting: the same measure for `COC(=O)c1cc(Cl)c(NC(C)=O)cc1OC`: 13.3% (inactive); for `CCOC(=O)CN1CCCC1=O`: 10.8% (inactive); for `COc1ccccc1OCC1CNC(=O)O1` (stereo not drawn): 21.1% (inactive).
Regarding `C[C@]12CCC(=O)C=C1CC[C@@H]1[C@@H]2[C@@H](O)C[C@@]2(C)[C@H]1CC[C@]2(O)C(=O)COC(=O)CCC(=O)O`, the “activity change, negative = cytotoxicity” value is 7.17% (inactive).
With `CCCCOC(=O)CCCCCCCCC(=O)OCCCC`, the “activity change, negative = cytotoxicity” value was 4.4% (inactive).
Same read-out and setting: with `CCCCCC1Nc2cc(C(F)(F)F)c(S(N)(=O)=O)cc2S(=O)(=O)N1` (stereo not drawn) the figure was 9.34% (inactive); with `CN1CCC(=C2c3ccccc3CCc3cccnc32)CC1`, 11.7% (inactive).
For the compound `CSCC[C@H](NC(=O)[C@H](Cc1c[nH]c2ccccc12)NC(=O)CCNC(=O)OC(C)(C)C)C(=O)N[C@@H](CC(=O)O)C(=O)N[C@@H](Cc1ccccc1)C(N)=O`, the “activity change, negative = cytotoxicity” value is 4.29% (inactive).
Turning to `CCCc1c2oc(C(=O)O)cc(=O)c2cc2c(=O)cc(C(=O)O)n(CC)c12`, the “activity change, negative = cytotoxicity” value is -5.39% (inactive).
For `CCC(CN)=C(c1ccccc1)c1ccccc1`, the “activity change, negative = cytotoxicity” value is 6.72% (inactive).
Regarding `COc1ccc2nc(SCc3ncc(C)c(OC)c3C)[nH]c2c1`, the “activity change, negative = cytotoxicity” value is -10% (inactive).
`N#CC1(c2ccc(F)cc2)CCC(=O)CC1`: the “activity change, negative = cytotoxicity” value is 6.22% (inactive).
On to `NS(=O)(=O)c1cc(C(=O)NN2C[C@H]3[C@H]4CCC(C4)[C@H]3C2)ccc1Cl`, for which the “activity change, negative = cytotoxicity” value was 6.22% (inactive).
With `O=C(CCCl)NCc1ccccc1`, the “activity change, negative = cytotoxicity” value was 13.6% (inactive).
`CCCCC(O)/C=C(C)/C=C/C=C/C(=O)N1CCCC1=O` (stereo not drawn): the “activity change, negative = cytotoxicity” value was 6.85% (inactive).
With `CC(C)(C)NCC(O)COc1ccccc1OCC1CCCO1` (stereo not drawn), the “activity change, negative = cytotoxicity” value was 6.67% (inactive).
On to `Clc1ccc2c(c1)Nc1ccccc1S2`, for which the “activity change, negative = cytotoxicity” value was -14.4% (inactive).
The same measure, in the same setting: with `O=c1[nH]c2ccccc2c(=O)n1CCCl` the figure was 5.66% (inactive); with `CCNC(=O)NCCCOc1cccc(CN2CCCCC2)c1`, -11.3% (inactive); with `O=C1CC2(CCCC2)CC(=O)N1`, 15.3% (inactive).
As for `CCCc1ncc(C(=O)O)s1`, the “activity change, negative = cytotoxicity” value is 12% (inactive).
With `CCOC(=O)c1ccc(NC(=O)CN2CCCCC2)cc1`, the “activity change, negative = cytotoxicity” value is 7.51% (inactive).
Take `CCCCN(CCCC)C(C(N)=O)c1ccc(OC)cc1` (stereo not drawn): the “activity change, negative = cytotoxicity” value is 12% (inactive).
For `Cc1coc2ccccc2c1=O`, the “activity change, negative = cytotoxicity” value was 17.1% (inactive).
Still for that read-out and setting: with `COC(=O)c1cc(S(N)(=O)=O)ccc1OC` the figure was 14.3% (inactive); with `CC(=O)Nc1ccc(S(=O)(=O)Nc2cc(C)on2)cc1`, 9.32% (inactive); with `CCn1ccc(NS(=O)(=O)c2ccc(N)cc2)nc1=O`, 20% (inactive).
The same measure, in the same setting: with `OCCCc1ccccc1` the figure was 16.1% (inactive).
